# Measurements as given in PubChem BioAssay (NCATS).
# Records with an inconclusive call do not appear. Where a call stands in place of a potency, no number is given. Calls of active or inactive are those of the source. Calls follow the shape of the dose curve; as a rule, active = well fitted inhibition curve with a large enough effect; inconclusive = small, poorly fitted or top-dose-only effect; inactive = no such curve, though single readings can be large or run the other way.
# Biological target: N-terminal Xaa-Pro-Lys N-methyltransferase 1 (Homo sapiens) (UniProt Q9BV86)
# Sequence (Q9BV86 whole entry, looked up): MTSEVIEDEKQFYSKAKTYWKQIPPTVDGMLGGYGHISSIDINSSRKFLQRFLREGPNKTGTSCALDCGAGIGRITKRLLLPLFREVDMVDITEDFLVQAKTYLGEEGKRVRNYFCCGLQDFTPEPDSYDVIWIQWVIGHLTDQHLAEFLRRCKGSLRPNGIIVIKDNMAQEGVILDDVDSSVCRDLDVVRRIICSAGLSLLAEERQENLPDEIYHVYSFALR
# Assay: qHTS Assay for Inhibitors of N-terminal methyltransferase 1 (NTMT1): LOPAC validation of the NTMT1 SAHH-coupled ThioGlo3 Assay (AID 1347143);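 also: SAH from peptide methylation measured as thiol fluorescence via SAHH coupling and ThioGlo3; nearly all actives have a fitted effect of over 70% in size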
# Conditions: recombinant NTMT1, SAHH-coupled ThioGlo3 fluorescence; series mostly up to 114 µM
# Description: Assay Submitter (PI): Rong Huang Ph.D, Purdue University, West Lafayette, IN 47907 The N-terminal methytransferase 1 is the first methyltransferase that methylates protein alpha-N-amines and plays an important role in regulating cell mitosis, chromatin interactions and DNA repair. It is observed to be over-expressed in various cancer patient tissues like malignant melanoma and colorectal cancer tissues. Knockdown of NTMT1 in cancer cells causes cell mitotic defects and enhances sensitivity to DNA damaging chemotherapeutics. […] These critical cellular processes in which NTMT1 is implicated, coupled with emerging links to cellular dysfunction, strengthen the inference that NTMT1 is a compelling novel anticancer target. Progress have been made in understanding the molecular properties of NTMT1 and the biological consequences of protein alpha-N-terminal methylation, but there are no specific small molecule probes available for NTMT1 to fully characterize its MTase activity. To address this unmet need, a panel of assay is created and established to enable quantitative high-throughput screening (qHTS) for novel, potent, and selective small molecule NTMT1 inhibitors. Two orthogonal qHTS that use different reagents (ThioGlo vs. MTaseGlo) are developed for primary robotic screening against the NCATS chemical library of more than 400,000 small molecules. Identified inhibitors are reacquired, validated, and further characterized. […] A pilot screen against the LOPAC library of 1280 compounds is carried out to assess performance of the optimized qHTS in 1536-well plate format. Early Translation Branch (ETB) National Center for Advancing Translational Sciences (NCATS) National Institute of Health (NIH)
# Materials: NTMT1 enzyme, substrate SPKRIA, control peptide RCC1-6 is provided by the Huang laboratory. ThioGlo3 Assay: In brief, 125nM NTMT1 enzyme was dispensed into a 1536-well assay plate with Aurora Discovery BioRAPTR Flying Reagent Dispenser (FRD, Beckton-Dickenson). Compounds (at various concentration) or 1uM RCC1-6 (SPKRIA) control were transferred to the assay plate using the Kalypsys 1536-pintool apparatus. After 1 min of room temperature incubation, 1uL of substrate (100uM SAM, 10uM SAHH, 15uM ThioGlo3) was added to the wells bringing the final assay volume to 4uL. Initial (background) fluorescence readout (EX: 340nm, EM: 450nm) was then detected using the PerkinElmer ViewLux microplate imager and a final fluorescence readout was taken after 30 min of room temperature incubation. The data was normalized to the background fluorescence.
# Potency is read from the fitted curve at half-maximal effect.
row,Compound,Potency
1,C1COC(NC(C2CC2)C2CC2)=N1,inactive
2,OC(CN1CCC(Cc2ccc(F)cc2)CC1)c1ccc(Cl)cc1 (stereo not given),inactive
3,CCCCNc1cc(C(=O)O)cc(S(N)(=O)=O)c1Oc1ccccc1,50.1 µM (active)
4,Cc1cccc(-c2[nH]c(C(C)(C)C)nc2-c2ccc3nccnc3c2)n1,inactive
5,O=c1n(CCCN2CCN(c3cccc(Cl)c3)CC2)nc2ccccn12,79.4 µM (active)
6,CCC(C)N(C)C(=O)c1cc2ccccc2c(-c2ccccc2Cl)n1 (stereo not given),inactive
7,NC(=O)c1cnccn1,inactive
8,Nc1nc2ccc(OC(F)(F)F)cc2s1,inactive
9,NCCc1ccc(O)c(O)c1,44.7 µM (active)
10,CCCC(CCC)C(=O)O,inactive
11,Cc1oncc1C(=O)Nc1ccc(C(F)(F)F)cc1,inactive
12,Cc1ccc(N(CC2=NCCN2)c2cccc(O)c2)cc1,inactive
13,CCc1cncnc1N1CCN(Cc2nc3ccc(C(F)(F)F)cc3[nH]2)CC1,inactive
14,CN1CCN(CCCN2c3ccccc3Sc3ccc(C(F)(F)F)cc32)CC1,44.7 µM (active)
15,N[C@@H]1CONC1=O,inactive
16,NS(=O)(=O)c1cc2c(cc1Cl)NC=NS2(=O)=O,inactive
17,Clc1cccc(Cl)c1NC1=NCCN1,inactive
18,c1ccc([C@H]2CN3CCSC3=N2)cc1,inactive
19,Oc1ccc(C2CNCCc3c2cc(O)c(O)c3Cl)cc1 (stereo not given),44.7 µM (active)
20,CCN(CC)CCCC(C)Nc1ccnc2cc(Cl)ccc12 (stereo not given),inactive

row,Compound,Potency
1,O=C(Nc1nc2ccccc2n1CCN1CCOCC1)c1cccc([N+](=O)[O-])c1,inactive
2,O=c1[nH]cnc2[nH]ncc12,inactive
3,Cc1cc2c(C(C)C)c(O)c(O)c(C=O)c2c(O)c1-c1c(C)cc2c(C(C)C)c(O)c(O)c(C=O)c2c1O,56.2 µM (active)
4,Cc1cnc(NC(=O)C2=C(O)c3ccccc3S(=O)(=O)N2C)s1,inactive
5,OC(CCN1CCCCC1)(c1ccccc1)C1CC2C=CC1C2 (stereo not given),inactive
6,Cc1[nH]c(=O)c(C#N)cc1-c1ccc2nccn2c1,50.1 µM (active)
7,C[C@]12CCC(=O)C=C1CC[C@@H]1[C@@H]2[C@@H](O)C[C@@]2(C)[C@H]1CC[C@]2(O)C(=O)CO,inactive
8,CC(C)(C)NCC(O)c1ccc(O)c(CO)c1 (stereo not given),inactive
9,CC(C)NCC(O)COc1ccc(COCCOC(C)C)cc1 (stereo not given),inactive
10,CC(C)(Sc1ccc(CCN(CCCCC2CCCCC2)C(=O)NC2CCCCC2)cc1)C(=O)O,inactive
11,Cc1ccccc1C(OCCN(C)C)c1ccccc1 (stereo not given),inactive
12,NCCCC(N)(C(=O)O)C(F)F (stereo not given),inactive
13,CNC[C@H](O)c1cccc(O)c1,inactive
14,O=C1CCC(N2C(=O)c3ccccc3C2=O)C(=O)N1 (stereo not given),inactive
15,CCOC(=O)N1CCC(=C2c3ccc(Cl)cc3CCc3cccnc32)CC1,inactive
16,CS(=O)(=O)c1cccc(CNc2nc(Nc3ccc4c(c3)CCC(=O)N4)ncc2C(F)(F)F)c1,56.2 µM (active)
17,Nc1nc2c(ncn2COCCO)c(=O)[nH]1,inactive
18,O=C1CCc2cc(OCCCCc3nnnn3C3CCCCC3)ccc2N1,inactive
19,CC(C)C[C@H](NC(=O)[C@@H](O)[C@H](N)Cc1ccccc1)C(=O)O,inactive
20,CCn1cc(C(=O)O)c(=O)c2cc(F)c(N3CCNC(C)C3)c(F)c21 (stereo not given),56.2 µM (active)
